Assay outcomes from PubChem BioAssay.
Sampled rows, rich in hits. Any-hit rate of the full collection: about 1.6%.
RXFP1 agonist: agonists of human relaxin receptor RXFP1 | Q9HBX9 | hit rate 0.3% among 370,000 | Potency, µM (titrated, usually from 57.5 µM), most hits filed as activators | HEK293T-RXFP1 cAMP TR-FRET, 30 min; response scale: percent of porcine relaxin response, buffer zero | AID 2676; active = well fitted activation curve with a large enough effect; inconclusive = small, poorly fitted or top-dose-only effect; also: nearly all actives have a fitted effect of over 60% in size
Target sequence (Q9HBX9 whole entry, looked up): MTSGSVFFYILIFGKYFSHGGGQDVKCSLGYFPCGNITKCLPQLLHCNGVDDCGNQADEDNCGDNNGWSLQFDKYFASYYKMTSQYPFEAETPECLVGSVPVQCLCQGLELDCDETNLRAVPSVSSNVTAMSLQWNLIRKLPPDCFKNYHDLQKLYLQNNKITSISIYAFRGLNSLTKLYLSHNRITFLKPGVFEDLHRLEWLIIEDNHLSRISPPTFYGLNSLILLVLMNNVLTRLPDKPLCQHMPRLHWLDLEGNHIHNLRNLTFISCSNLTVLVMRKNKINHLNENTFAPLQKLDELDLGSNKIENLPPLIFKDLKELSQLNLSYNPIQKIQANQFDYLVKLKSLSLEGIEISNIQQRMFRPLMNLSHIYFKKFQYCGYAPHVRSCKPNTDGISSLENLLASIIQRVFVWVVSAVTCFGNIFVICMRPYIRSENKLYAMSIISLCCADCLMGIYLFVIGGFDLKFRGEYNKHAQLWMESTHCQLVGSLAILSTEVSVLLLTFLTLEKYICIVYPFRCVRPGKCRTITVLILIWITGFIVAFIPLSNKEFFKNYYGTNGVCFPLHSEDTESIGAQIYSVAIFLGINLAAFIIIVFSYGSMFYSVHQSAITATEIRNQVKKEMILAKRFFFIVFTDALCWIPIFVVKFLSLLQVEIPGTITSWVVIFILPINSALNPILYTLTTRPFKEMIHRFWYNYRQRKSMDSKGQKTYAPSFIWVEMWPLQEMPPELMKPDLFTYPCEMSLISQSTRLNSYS
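HEK293 cells stably expressing RXFP1, treated 30 min at 37C with compounds plus PDE4 inhibitor Ro 20174; cAMP measured by HTRF TR-FRET. Normalized to buffer and 29 nM porcine relaxin; EC50 by Hill fit.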
Coupling enz: counter-screen for Giardia aldolase inhibitors: coupling enzyme system; coupling enzyme system counterscreen, AmpLite Red fluorescence; activity change, negative = inhibition, % at 58.2 µM, hits read low; hit rate 0.67% among 290,000; AID 2472; in the data active = activity change below about -30%
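Coupling enzymes only (glyceraldehyde-3-phosphate) + compound, at 57.5 uM final, 10 min RT; add substrate/coupling/AmpLite Red mix, 20 min RT; fluorescence ex 525/em 598 nm. Actives flag coupling-system interference.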
RXFP1 antag: blocks the human relaxin receptor RXFP1; HEK293-RXFP1, relaxin-stimulated cAMP HTRF, 30 min; stronger effect = lower value; activity change, negative = inhibition, % at 57.5 µM; hit rate 0.59% among 350,000; AID 1259400;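 active = activity change of -60% or lower, but not beyond a set lower limit; inconclusive = change between -60% and -40%, or beyond the set limit; inactive = change above -40%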
Giardia kill: kills Giardia lamblia. Giardia lamblia trophozoite viability. activity change, % at 7.66 µM, hits read low. hit rate 0.15% among 340,000; in the data active = activity change below about -80%; inconclusive = between about -30% and that limit;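 also: parasites exposed to compound for two days anaerobically before the ATP read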
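Giardia trophozoites, 100 cells per well, were exposed to compounds for 48 hrs at 37 deg C under anaerobic conditions; viability was then read as ATP content by bioluminescence after 15-30 min at room temperature.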
gsp ag: activates gsp, the McCune-Albright syndrome mutation; hit rate 0.13% among 340,000; Potency, µM (titrated, usually from 76.9 µM), hits mostly activators; gsp mutant cells, cAMP HTRF, 30 min; AID 624287; active = well fitted activation curve with a large enough effect; inconclusive = small, poorly fitted or top-dose-only effect, or another doubt; inactive = no such curve, though single readings can be large or run the other way; cell line not stated here;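 also: phosphodiesterase inhibitor Ro 20-1724 added with compounds to block cAMP breakdown; nearly all actives have a fitted effect of over 60% in size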
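Cells stably selected in G418 were plated at 2000/well, grown 16-24 hr, then given compounds in DMSO with the PDE inhibitor […] (300 uM solution added) for 30 min at 37C; cAMP was read by HTRF.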
gsp antagonist: antagonists of gsp mutant (McCune-Albright syndrome); gsp-mutant cells, cAMP HTRF, 30 min; Potency, µM (doses to about 76.9 µM), most hits filed as inhibitors; hit rate 0.4% among 340,000; AID 624288; calls by dose curve; cell line not stated here;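 also: intracellular cAMP measured with PDE inhibitor Ro 20-1724 present during compound exposure; nearly all actives have a fitted effect of over 65% in size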
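Measurement of cellular cAMP by homogeneous time-resolved fluorescence following a 30 min compound exposure at 37C. The PDE inhibitor […] was present throughout; the assay buffer was DPBS with 0.05% BSA and 0.005% Tween 20.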
Of the large screens only hits and unclear results are named; the others gave an inactive call.

COCOc1ccc(Br)cc1C(=O)/C=C\c1ccc2c(c1)OCO2	none (no result: RXFP1 agonist, RXFP1 antag, Giardia kill, gsp ag, gsp antagonist)
CCOc1ccc(-c2c(C(=O)N/N=C/c3c[nH]c4ccccc34)nnn2-c2nonc2N)cc1	gsp ag inconclusive, gsp antagonist 25.1µM
CCC(=Nc1ccc(N)cc1)C1=C(O)C(C(=O)OC)C(C)(C)CC1=O (stereo not given)	Coupling enz -48.3
Cc1ccc(-c2nc(NCc3cccnc3)c3ccccc3n2)cc1	gsp antagonist 35µM
COc1ccc(-c2nn(C)c3sc(C(=O)NCc4ccco4)cc23)cc1OC	RXFP1 agonist inconclusive, gsp ag 13µM
Cc1ccn2c(NC(=O)c3ccccc3)c(-c3cccs3)nc2c1	none
Cc1ccc(Nc2nc(CSc3nnc(-c4ccc(F)cc4)n3C)cs2)cc1	gsp antagonist inconclusive
CC(C)Cn1c(N)c(C(=O)COC(=O)c2ccc(Cl)cc2)c(=O)n(C)c1=O	gsp antagonist inconclusive
CCCCNC(=O)/C(C#N)=C/c1ccc(F)cc1F	gsp antagonist 11µM
N#Cc1c(-c2ccccc2)nc(SCc2ccc(Cl)cc2)[nH]c1=O	none
Cc1ccc(C(=O)N/C(=C\c2ccc(-c3cccc([N+](=O)[O-])c3)o2)C(=O)NCCCN(C)C)cc1	none
CCN(CC)CCCNc1cc(-c2ccccc2)nc(C)n1	none (no result: Coupling enz, Giardia kill, gsp ag, gsp antagonist)
COc1cc(OC)c2c(c1)C(=O)OC2c1cc(OC)c(OC)cc1C (stereo not given)	none (no result: RXFP1 agonist, Coupling enz, RXFP1 antag, gsp ag, gsp antagonist)
CCCCc1nc2c(c3c1C[C@H](C)OC3)CN(C(=O)N[C@H](C(=O)OC)C(C)C)CC2	none (no result: RXFP1 agonist, RXFP1 antag, Giardia kill, gsp ag, gsp antagonist)
CC(C)=CCc1c(O)cc2oc3c(CC=C(C)C)c(O)c(O)c(CC=C(C)C)c3c(=O)c2c1O	gsp ag inconclusive, gsp antagonist 32µM
O=C(Nc1cccc(Cl)c1Cl)c1snnc1-c1ccccc1	none
CC(C)(C)NCC(O)COc1ccccc1OCC1CCCO1 (stereo not given)	none (no result: RXFP1 agonist, Coupling enz, Giardia kill, gsp ag, gsp antagonist)
Cc1cc(C)n2c(SCC(=O)NC3CCCCC3)nnc2n1	RXFP1 agonist inconclusive, gsp ag 14µM
O=[N+]([O-])c1cccc(NNS(=O)(=O)c2ccccc2F)c1	Coupling enz -30
Cc1cc(NC(=O)C(C)SCC(=O)N(Cc2ccccc2)c2ccccc2)no1 (stereo not given)	none (no result: Coupling enz)
Cc1cc(S(=O)(=O)Nc2ccc(C(=O)NCC3(N(C)C)CCCCC3)cc2)ccc1F	none (no result: Coupling enz)
O=[N+]([O-])c1ccc(Oc2cccc3cccnc23)c(Cl)c1	Coupling enz -37
O=C(CCc1nc2ccccc2c(=O)[nH]1)N1CCN(C/C=C/c2ccccc2)CC1	gsp antagonist 22µM
O=C(NCCCN1CCOCC1)c1sc2cc(Cl)ccc2c1Cl	none (no result: gsp antagonist)
O=C(Nc1nnc(C(F)(F)F)s1)c1ccc(Br)s1	Coupling enz -34.2
CC(NC(=O)Nc1nnc(C(F)(F)F)s1)(C(F)(F)F)C(F)(F)F	gsp ag inconclusive, gsp antagonist 6.31µM
Cn1c2c(c(=O)n(C)c1=O)C(C(F)(F)F)(C(F)(F)F)N=C(CCC1CCCCC1)N2	RXFP1 antag -65
N#Cc1nc(Nc2ccccc2)nc(NC2CCCCC2)n1	none (no result: RXFP1 agonist, RXFP1 antag, Giardia kill, gsp ag, gsp antagonist)
C=CCSc1nc2c(c(=O)[nH]1)C(c1ccccc1)C(C#N)=C(N)O2 (stereo not given)	none
OCc1ccccc1SSc1ccccc1CO	RXFP1 antag -65, gsp antagonist inconclusive (no result: RXFP1 agonist, Coupling enz)
COc1ccc(-n2cc(C(=O)N(C)c3cc(C)ccc3OC)c3ccccc3c2=O)cc1	none (no result: Coupling enz, Giardia kill, gsp ag, gsp antagonist)
O=C(Nc1ccccc1C(=O)Nc1nnc(C(F)(F)F)s1)c1ccccc1Cl	gsp antagonist 31.6µM
COc1ccccc1C(=O)Nc1ccc2oc(-c3cccc4c(Br)cccc34)nc2c1	RXFP1 agonist 10µM (no result: Coupling enz, Giardia kill, gsp ag, gsp antagonist)
Cc1nc2ccccc2c(N)c1C(=O)/C=C/c1ccccc1	RXFP1 antag -83, gsp ag inconclusive
CCOC(=O)/C(=N/Nc1ccc(OC)cc1)N1CCCc2ccccc21	Coupling enz -42
O=C(NC1CCN(Cc2ccccc2)CC1)c1ccccc1OCc1ccccc1	none
COc1ccc(C(=O)Nc2ccc(NC(=O)c3cccs3)cn2)cc1	none
O=C(N/N=C/c1ccc([N+](=O)[O-])s1)c1ccccc1	Giardia kill -89.8
O=C(Nc1ccc(Cl)c(Cl)c1)c1cccc(S(=O)(=O)NCc2cccnc2)c1	gsp antagonist 28.2µM
COc1ccc(CCn2c3c(c(=O)[nH]c2=S)CN(c2ccccc2)CN3)cc1OC	none (no result: RXFP1 agonist, Coupling enz, RXFP1 antag, gsp ag, gsp antagonist)
COC(=O)c1ccccc1-n1c(CCC(=O)O)ccc1-c1ccc(F)cc1	Giardia kill inconclusive
CC(=O)C1=C(c2cccc([N+](=O)[O-])c2)N(C(C)=O)n2c(nnc2-c2ccc(C)cc2)S1	none (no result: Coupling enz, Giardia kill, gsp ag, gsp antagonist)
O=[N+]([O-])C1=CC=C2C(=NC3(CCCCC3)N2O)C1=NCCO	Coupling enz -53, gsp antagonist inconclusive
CC(=O)Nc1ccc(S(=O)(=O)Nc2cccc(-n3cnnn3)c2)cc1	gsp ag 7.94µM (no result: Coupling enz)
CN(N=O)C(=O)N[C@@H]1[C@@H](O)[C@H](O)[C@@H](CO)O[C@@H]1O	none (no result: RXFP1 agonist, Coupling enz, Giardia kill, gsp ag, gsp antagonist)
COc1cc(C(=O)Nc2ccc3oc(-c4ccccc4)nc3c2)cc(OC)c1OC	RXFP1 antag -60.2 (no result: Coupling enz, Giardia kill, gsp ag, gsp antagonist)
Cc1ccc(C(C)C)c(OCC(=O)NCC(c2cccs2)N2CCOCC2)c1 (stereo not given)	gsp antagonist 35.5µM (no result: Coupling enz)
O=C1OC(Nc2cc(Br)cc3cccnc23)c2ccccc21 (stereo not given)	Coupling enz -40, gsp ag inconclusive
CCc1ccccc1NC(=O)c1ccc(F)c(S(=O)(=O)N2CCN(c3ccccc3OC)CC2)c1	none (no result: Coupling enz, Giardia kill, gsp ag, gsp antagonist)
COc1ccc(Nc2nc(-c3sc(C)nc3C)cs2)cc1	RXFP1 antag -61.2
CCNc1nc(C#N)nc(NCC)n1	none (no result: RXFP1 agonist, Coupling enz, RXFP1 antag, gsp ag, gsp antagonist)
CC[C@H](C)[C@H](NC(=O)[C@H](CC(=O)O)NC(=O)[C@H](CC(C)C)NC(=O)[C@H](Cc1cnc[nH]1)NC(=O)[C@H](C)NC(=O)[C@H](Cc1ccccc1)NC(=O)[C@H](Cc1ccc(O)cc1)NC(=O)[C@@H](NC(=O)[C@H](C)NC(=O)[C@H](CCC(=O)O)NC(=O)[C@H](CCCCN)NC(=O)[C@H](CC(=O)O)NC(=O)[C@H](CCSC)NC(=O)[C@H](CC(C)C)NC(C)=O)C(C)C)C(=O)N[C@H](C(=O)N[C@@H](Cc1c[nH]c2ccccc12)C(=O)O)[C@@H](C)CC	none (no result: RXFP1 agonist, RXFP1 antag, Giardia kill, gsp ag, gsp antagonist)
